IL1B secr inh: inhibitors of inflammasome signaling (IL-1 beta secretion). THP-1 LPS/ATP IL-1B secretion, AlphaLISA, 16 h; active compounds read low. activity change, % at 57.5 µM. 4.7% of 360,000 active; in the data active = activity change below about -50%; inconclusive = mostly about -30% to -49%; also: % is scaled to controls: 0 for no effect and ±100 for the full control effect
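THP-1 cells pretreated 1 hr with compounds (up to 57.5 uM final), then stimulated with LPS (250 ng/mL final) plus ATP (1.25 mM final); secreted IL-1B measured by AlphaLISA after 16 hr, decreased signal indicating inhibition.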
BCR signal inh: blocks chronic active B-cell receptor signaling | ABC-DLBCL IkBa-CBG/CBR reporter, luminescence ratio, 4 h | AID 493014 | Potency, µM (top dose mostly 46.1 µM), for the others: top-dose activity change, negative = inhibition, hits mostly inhibitors | 0.05% of 340,000 active; active = well fitted inhibition curve with a large enough effect in the signal ratio, with a control signal flat, not every such curve was filed as active; inconclusive = small, poorly fitted or top-dose-only effect, or effect the other way, or a change in a side signal; the % refers to the signal ratio;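 also: potency is read from the fitted curve at half-maximal effect; plate controls were basal doxycycline-induced cells for no effect and cells given 10 µM MG132 for full effect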
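Compounds up to 46 uM were incubated four hours with TMD8 cells whose green CBG68 luciferase is fused to IkappaBalpha; red CBR luminescence normalised the signal, and concentration-effect curves were fitted to fusion, red and ratio data.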
DT40 TDP1 CPT: growth inhibition of DT40 Tdp1-/-;hTDP1 cells with camptothecin (screen for TDP1 inhibitors); chicken DT40 Tdp1-/-;hTDP1 cells + 20 nM CPT, ATP luminescence, 48 h; Potency, µM (highest dose often 46.2 µM), for the others: at the highest dose activity change, negative = growth inhibition, hits mostly inhibitors; 12% of 420,000 active; AID 686979; also: potency is read from the fitted curve at half-maximal effect; % is scaled to controls: 0 for no effect and ±100 for the full control effect; nearly all actives have a fitted effect of over 55% in size
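Chicken DT40 Tdp1-/- cells complemented with human TDP1, 400 cells/well, exposed to compounds plus 20 nM camptothecin for at least 48 h at 37 C; viability read as ATP content by CellTiter-Glo luminescence.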
SW480 rereplic: induces DNA re-replication in SW480 colon adenocarcinoma cells; SW480 DNA re-replication, Hoechst DNA content imaging, 48 h; Potency, µM (series often up to 46.1 µM), for inactives: top-dose re-replication activation, most hits filed as activators; 1.8% of 340,000 active; also: potency is read from the fitted curve at half-maximal effect; % of control where 0% means no effect; nearly all actives have a fitted effect of over 55% in size
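Readout is total intensity of Hoechst-stained nuclei, excited at 405 nm and collected at 500-530 nm. Compound treatment lasted 48 hr at 37 C in 5% CO2 before staining.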
TDP1 cell noCPT: qHTS for Inhibitors of human tyrosyl-DNA phosphodiesterase 1 (TDP1): qHTS in cells in absence of CPT; DT40 Tdp1-/- hTDP1 cells, no CPT, ATP luminescence, 48 h; Potency, µM (titrated, usually from 46.2 µM), for inactives: top-dose activity change, negative = growth inhibition, hits mostly inhibitors; 15% of 420,000 active; AID 686978, 2013; also: potency is read from the fitted curve at half-maximal effect; % is scaled to controls: 0 for no effect and ±100 for the full control effect; nearly all actives have a fitted effect of over 55% in size
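Chicken DT40 Tdp1-/- cells stably complemented with human TDP1 were seeded at 400 cells/well with DMSO in place of 20 nM camptothecin. After compound pinning, cells grew at least 48 hr at 37 °C; viability read by CellTiter-Glo luminescence.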
MCF10A rereplic: induces DNA re-replication in MCF 10a normal breast cells; MCF 10A DNA re-replication, Hoechst nuclear intensity, 48 h; 2.9% of 350,000 active; Potency, µM (doses to about 46.1 µM), without a hit: at the top dose activity, positive = re-replication, usual class: activators; also: potency is read from the fitted curve at half-maximal effect; % of control where 0% means no effect; nearly all actives have a fitted effect of over 50% in size
* marks the source's active call; other numbers are inactive results; ? = inconclusive; . = no result shown; [ ] = dose if it differs, or a comment. In the library only some 19% were active in any assay of this set; here they are far more common. Unless noted, calls follow the shape of the dose curve; as a rule, active = well fitted curve in the direction sought with a large enough effect; inconclusive = small, poorly fitted or top-dose-only effect, or another doubt; inactive = no such curve, though single readings can be large; an effect the other way counts as inactive or inconclusive.

SMILES | IL1B secr inh | BCR signal inh | DT40 TDP1 CPT | SW480 rereplic | TDP1 cell noCPT | MCF10A rereplic
C/C(=N\NC1=N[C@H]2CS(=O)(=O)C[C@H]2S1)c1ccccc1 | -2 | ? | 16% | -4% | 0% | 5%
CCOC(=O)c1nc(SC)n(C)c1C(=O)OCC | 48 | 2% | 5% | -2% | -10% | 4%
COc1ccc(Cl)cc1NC(=O)CN1CCC(n2nnc3cc(C)ccc32)CC1 | 9 | -10% | ? | 0% | 23µM* | ?
COC(=O)C1=C(C)N(Cc2ccccc2)C(=NCc2cccc(C(F)(F)F)c2)N[C@H]1c1cccc(F)c1 | -104* | ? | 6.5µM* | ? | 6.5µM* | 12µM*
CCS(=O)(=O)Nc1c(C(=O)OC)[nH]c2ccccc12 | 23 | -1% | -10% | 2% | 2% | 8%
O=C(CS(=O)c1ccc(C(F)(F)F)cc1[N+](=O)[O-])Oc1ccc(Cl)cc1 (centres undefined) | -98* | ? | 9.2µM* | ? | 12µM* | 13µM*
CN1CCN(c2ncc3nc(-c4ccccc4)c(=O)n(C4CC4)c3n2)CC1 | . | . | 21µM* | . | ? | .
CC1(C)c2[nH]c3ccccc3c2C[C@H]2C(=O)N(Cc3ccccc3)C(=O)N21 | . | . | . | -5% | . | ?
COc1cc(NC(=O)Cn2c(=O)n(-c3cccc(C)c3)c(=O)c3c(C)c(C)sc32)cc(OC)c1 | -6 | 4% | 21µM* | 16% | -29% | ?
Cc1cccc(N(CC(=O)NCC2CCCO2)C(=O)CNS(=O)(=O)c2ccc(Cl)cc2)c1 (centres undefined) | -8 | -1% | 13% | -4% | -22% | -5%
Cc1ccc(SCc2ccc(C(=O)Nc3cccc([N+](=O)[O-])c3)cc2)cc1 | -13 | -3% | -29% | 8.2µM* | ? | 4.1µM*
O=C(COc1ccccc1)Nc1ccc(-c2ccc(N3CCOCC3)nn2)cc1 | 4 | 8% | ? | -7% | ? | 17%
COc1cc(OC)cc(C(=O)Nc2nc(CC(=O)NC(C)c3ccccc3)cs2)c1 (centres undefined) | -10 | ? | ? | 6% | -26% | 10%
CN(C)CCNc1ncnc2oc(-c3ccccc3)c(-c3ccccc3)c12 | -70* | -3% | ? | ? | ? | ?
COc1ccc(C(CNC(=O)c2cccc(S(=O)(=O)N3CCCCC3)c2)N2CCCC2)cc1 (centres undefined) | ? | 8% | -26% | -10% | -9% | -1%
Cc1ccc(-c2cn3cccnc3n2)cc1NC(=O)Cc1ccccc1 | . | . | 4% | . | 2% | .
O=C(/C=C/c1ccc(Cl)cc1)NC(=S)Nc1ccc(NC(=O)c2ccco2)cc1 | -6 | ? | ? | 6% | 8.2µM* | 10%
CCN(Cc1ccccc1)S(=O)(=O)c1ccc(C(=O)N(CCCN(C)C)c2nc3c(C)c(C)ccc3s2)cc1 | -84* | -2% | ? | 6.5µM* | 16µM* | 16µM*
COc1ccc(C(=O)Nc2cccc(/C=C/c3nc4ccccc4c(=O)[nH]3)c2)cc1 | -27 | ? | 9.2µM* | ? | 6.5µM* | 6.5µM*
COC(=O)[C@H](C)NC(=O)Nc1ccc(Oc2ccccc2)cc1 | 10 | -1% | ? | 11% | 6.3µM* | -11%
Cc1ccc(NC(=O)c2ccc(CSc3ccccn3)cc2)c(O)c1 | -12 | ? | -20% | 3% | ? | 0%
COc1ccc2nc(NC(=O)c3ccccc3F)sc2c1 | 8 | ? | -24% | 15% | ? | 17%
COc1cccc(CNC(=O)c2ccc3c(c2)nc2n3CCC(C)C2)c1 (centres undefined) | . | . | -12% | . | -21% | .
COc1ccc(Cl)cc1NC(=O)C(C)N1CCN(C/C=C/c2ccccc2)CC1 (centres undefined) | -59* | ? | ? | 1% | 21µM* | ?
COc1ccc(N2CCc3c(C)nc4c(OC)cc(OC)cc4c32)c(OC)c1 | -58* | 0% | 6.5µM* | ? | 5.2µM* | 26µM*
SMILES | IL1B secr inh | BCR signal inh | DT40 TDP1 CPT | SW480 rereplic | TDP1 cell noCPT | MCF10A rereplic
Cc1sc2nc(CN(Cc3cccs3)C(=O)C3CC3)[nH]c(=O)c2c1C | -15 | -2% | 16µM* | -8% | 9.2µM* | -9%
COc1ccc(NC(=O)C(c2ccc(OC)cc2)n2c(=O)c(-c3cc4ccccc4[nH]3)nc3ccccc32)cc1 (centres undefined) | 2 | . | 16µM* | . | 13µM* | .
COc1ccc(N2CCN(C(=S)Nc3cccc(OC)c3)CC2)cc1 | -4 | 2% | 14% | 5% | 20% | 6%
O=C(NCCCN1CCN(c2ccccc2F)CC1)C1CCN(S(=O)(=O)c2cccs2)CC1 | 10 | 3% | 13µM* | 2% | ? | -2%
COCCNC(=O)c1sc2ncn(CC(=O)Nc3ccc(C)c(Cl)c3)c(=O)c2c1C | -9 | 2% | ? | 5% | 13µM* | 1%
O=C(NC1CCCCC1)C(c1ccccc1)N(C(=O)c1cccs1)c1ccc2c(c1)OCO2 (centres undefined) | -14 | -2% | ? | 1.3µM* | ? | -6%
CCOC(=O)C1(Cc2cccc(OC)c2)CCN(CC(O)CO)CC1 (centres undefined) | -7 | -1% | 1% | -1% | -2% | -9%
CS(=O)(=O)Nc1cccc(-c2ccc3ncnc(N4CCNCC4)c3c2)c1 | . | . | 15µM* | . | ? | .
CC(=O)Nc1ccc(/C=C2\Sc3ccccc3C2=O)cc1 | 12 | -2% | 5% | 1%[9.22 µM] | -3% | 3%
NC(=O)N/N=C/C=C/c1ccc(F)cc1 | . | -5% | 8% | -11% | -2% | -29%
Cc1ccc(C=NNc2nc3c([nH]2)c(=O)n(C)c(=O)n3C)cc1 | 0 | . | ? | ? | ? | -1%
CC(C)C[C@H](NC(=O)Nc1ccc(Oc2ccccc2)cc1)C(=O)O | 13 | 0% | -17% | -90% | -14% | -83%
CC1CN=C(NC(=O)c2cccc([N+](=O)[O-])c2)S1 (centres undefined) | -2 | ? | ? | 6% | ? | -3%
Nc1ccc(S(=O)(=O)N2CCC(Cc3ccccc3)CC2)cc1 | 1 | ? | ? | 4% | -29% | 12%
CN1CCN(/N=C/c2ccc(N(c3ccccc3)c3ccccc3)cc2)CC1 | -51* | -2% | ? | 14% | ? | 16µM*
CCOC(=O)C1(CCOc2ccccc2)CCN(Cc2ccc(OCCO)cc2)CC1 | ? | 0% | ? | ? | ? | ?
C=CCC[C@H](Cc1ccc(F)cc1)C(=O)OC[C@H](Cc1c[nH]c2ccccc12)NC(=O)[C@H](CC=C)CC(=O)NCCO | ? | -2% | ? | -2% | 18µM* | ?
O=C(CCc1c[nH]c2ccccc12)N/N=C/c1ccc2c(c1)OCO2 | -24 | ? | -13% | -12% | 23µM* | 9%
CCOc1ccccc1CN1CCNC(=O)C1CC(=O)NCCCn1cccn1 (centres undefined) | -3 | -5% | -5% | 26% | 21% | 0%
CCC(C)Sc1ccc([C@H]2N[C@@](Cc3ccccc3)(C(=O)OC)[C@H]3C(=O)N(C)C(=O)[C@@H]23)cc1 (some centres undefined) | ? | 0% | ? | 2% | ? | 5%
Cc1ccccc1NC(=O)c1sc(Cl)nc1C | -17 | 1% | 21% | 5% | ? | 4%
